Test results from PubChem BioAssay (EPA / NIEHS).
Activity calls are given as the source filed them. Rule for the calls: active = hit-call score of the fitted dose curve at least 0.9, where 1 is the maximum; inactive = score below 0.9.

Columns and labels:
[1] = read-out: Matrix Metallopeptidase 1 (MMP1), MMP1 (gene 4312); experiment: BSK_hDFCGF_MMP1: BioMAP Diversity Plus: hDFCGF Assay for Matrix Metallopeptidase 1 (MMP1) Biomarker Activity (AID 2283064); details: primary human foreskin fibroblasts; actives raise or lower the signal
Summary of the method: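 ELISA read-out of MMP1 from human foreskin fibroblasts (primary skin cells), 24 h post-dose. Gain or loss of signal was fitted bidirectionally versus DMSO negative control; cytotoxicity was checked by SRB in parallel cultures.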

[2] = read-out: Vascular cell adhesion molecule 1 (VCAM1), VCAM1 (gene 7412); experiment: BSK_hDFCGF_VCAM1: BioMAP Diversity Plus: hDFCGF Assay for Vascular cell adhesion molecule 1 (VCAM1) Biomarker Activity (AID 2283065); details: primary human foreskin fibroblasts; actives raise or lower the signal
Summary of the method: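 Human foreskin fibroblast primary cells dosed with chemical, VCAM-1 measured by ELISA at 24 h. Bidirectional curve fitting relative to DMSO as negative control/baseline.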

[3] = read-out: Interferon-gamma inducible Protein 10 (IP10), CXCL10 (gene 3627); experiment: BSK_KF3CT_IP10: BioMAP Diversity Plus: KF3CT Assay for Interferon-gamma inducible Protein 10 (IP10) Biomarker Activity (AID 2283068); details: primary human keratinocytes with fibroblasts; actives raise or lower the signal
Summary of the method: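 Signal is secreted/surface IP-10 by ELISA in a human primary skin co-culture of keratinocytes and foreskin fibroblasts, taken 24 h post-dosing; DMSO served as negative control.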

[4] = BSK_KF3CT_SRB: Viability Assessment in the BioMAP Diversity Plus: KF3CT Assay (AID 2283069); details: primary human keratinocytes with fibroblasts
Summary of the method: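 SRB read-out at 560 nm (0.1% stain, TCA-fixed cells) gauges overt cytotoxicity in a human skin keratinocyte–fibroblast co-culture 24 h post-dosing. Signal change was fitted bidirectionally relative to DMSO control.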

[5] = read-out: Interleukin-1 alpha (IL1a), IL1A (gene 3552); experiment: BSK_KF3CT_IL1a: BioMAP Diversity Plus: KF3CT Assay for Interleukin-1 alpha (IL1a) Biomarker Activity (AID 2283070); details: primary human keratinocytes with fibroblasts; actives raise or lower the signal
Summary of the method: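 Primary skin co-culture (keratinocytes, foreskin fibroblasts), 24 h exposure; ELISA for IL-1a; bidirectional curve fit vs DMSO.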

[6] = read-out: TIMP metallopeptidase inhibitor 2 (TIMP2), TIMP2 (gene 7077); experiment: BSK_KF3CT_TIMP2: BioMAP Diversity Plus: KF3CT Assay for TIMP metallopeptidase inhibitor 2 (TIMP2) Biomarker Activity (AID 2283071); details: primary human keratinocytes with fibroblasts; actives raise or lower the signal
Summary of the method: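 TIMP-2 measured by ELISA at 24 h in human keratinocyte/fibroblast primary co-cultures exposed to chemicals. Both increases and decreases were fitted against DMSO. Parallel cultures were stained with SRB for total protein as an overt-cytotoxicity check.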

[7] = read-out: Transforming growth factor beta 1 (TGFb1), TGFB1 (gene 7040); experiment: BSK_KF3CT_TGFb1: BioMAP Diversity Plus: KF3CT Assay for Transforming growth factor beta 1 (TGFb1) Biomarker Activity (AID 2283072); details: primary human keratinocytes with fibroblasts; actives raise or lower the signal
Summary of the method: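 ELISA quantifies TGF-b1 at 24 h post-dose in a primary human skin co-culture of keratinocytes and fibroblasts, with gain or loss judged against DMSO. Parallel SRB total-protein staining flags overt cytotoxicity.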

[8] = read-out: C-C motif chemokine 2 (Homo sapiens) (UniProt P13500); experiment: BSK_KF3CT_MCP1: BioMAP Diversity Plus: KF3CT Assay for Monocyte Chemoattractant Protein 1 (MCP1/CCL2) Biomarker Activity (AID 2283073); details: primary human keratinocytes with fibroblasts; actives raise or lower the signal
Summary of the method: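 Human keratinocyte–foreskin fibroblast co-culture; MCP-1 measured by ELISA 24 h after dosing. Bidirectional fit vs DMSO; cytotoxicity tracked by SRB total protein in parallel cultures.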

[9] = read-out: Matrix Metallopeptidase 9 (MMP9), MMP9 (gene 4318); experiment: BSK_KF3CT_MMP9: BioMAP Diversity Plus: KF3CT Assay for Matrix Metallopeptidase 9 (MMP9) Biomarker Activity (AID 2283074); details: primary human keratinocytes with fibroblasts; actives raise or lower the signal
Summary of the method: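 ELISA read-out of MMP-9 at 24 h post-dosing in a co-culture of human skin keratinocytes and foreskin fibroblasts. Gain or loss of signal was fitted in both directions against DMSO.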

[10] = read-out: urokinase plasminogen activator (uPA), PLAU (gene 5328); experiment: BSK_KF3CT_uPA: BioMAP Diversity Plus: KF3CT Assay for urokinase plasminogen activator (uPA) Biomarker Activity (AID 2283075); details: primary human keratinocytes with fibroblasts; actives raise or lower the signal
Summary of the method: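 Skin co-culture (keratinocytes + foreskin fibroblasts), human primary; 24 h post-dose; uPA by ELISA; gain/loss fit vs DMSO baseline.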

CD40, CD40 (gene 958) = experiment: BSK_LPS_CD40: BioMAP Diversity Plus: LPS Assay for CD40 Biomarker Activity (AID 2283076); details: primary human HUVEC with PBMC; actives raise or lower the signal
Summary of the method: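 HUVEC plus PBMC co-culture stimulated with LPS; CD40 quantified by ELISA 24 h after compound dosing. Fitting was bidirectional relative to DMSO. SRB staining of parallel cultures flagged overt cytotoxicity.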

[11] = read-out: E-selectin (Homo sapiens) (UniProt P16581); experiment: BSK_LPS_Eselectin: BioMAP Diversity Plus: LPS Assay for Eselectin Biomarker Activity (AID 2283077); details: primary human HUVEC with PBMC; actives raise or lower the signal
Summary of the method: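 Human umbilical vein endothelial cells co-cultured with PBMC under LPS stimulation; cell-surface E-selectin measured by ELISA 24 h after dosing. Change in either direction versus DMSO, with SRB total-protein staining in parallel cultures for cytotoxicity.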

[12] = read-out: Interleukin-8 (IL8), CXCL8 (gene 3576); experiment: BSK_LPS_IL8: BioMAP Diversity Plus: LPS Assay for Interleukin-8 (IL8) Biomarker Activity (AID 2283078); details: primary human HUVEC with PBMC; actives raise or lower the signal
Summary of the method: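 Human umbilical vein endothelial cells co-cultured with PBMC, LPS-stimulated, exposed to compound for 24 h. IL-8 quantified by ELISA; fitted in both directions against DMSO, with SRB total-protein staining of parallel cultures for cytotoxicity.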

[13] = BSK_LPS_SRB: Viability Assessment in the BioMAP Diversity Plus: LPS Assay (AID 2283079); details: primary human HUVEC with PBMC;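 note: total protein by sulforhodamine B absorbance as a cytotoxicity measure; measured one day after compound addition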
Summary of the method: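 Co-culture of human umbilical vein endothelial cells and PBMC, read 24 h after dosing. Total protein by 0.1% SRB staining after 10% TCA fixation, absorbance at 560 nm; bidirectional fit against DMSO.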

[14] = read-out: Interleukin-1 alpha (IL1a), IL1A (gene 3552); experiment: BSK_LPS_IL1a: BioMAP Diversity Plus: LPS Assay for Interleukin-1 alpha (IL1a) Biomarker Activity (AID 2283080); details: primary human HUVEC with PBMC; actives raise or lower the signal
Summary of the method: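 Human umbilical vein endothelial cells co-cultured with PBMC and stimulated with LPS; IL-1a measured by ELISA 24 h after dosing. Bidirectional fitting against DMSO; cytotoxicity checked by SRB staining in parallel cultures.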

[15] = read-out: Monocyte Chemoattractant Protein-1 (MCP1), CCL2 (gene 6347); experiment: BSK_LPS_MCP1: BioMAP Diversity Plus: LPS Assay for Monocyte Chemoattractant Protein-1 (MCP1) Biomarker Activity (AID 2283081); details: primary human HUVEC with PBMC; actives raise or lower the signal
Summary of the method: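 Human umbilical vein endothelial cells co-cultured with PBMC, LPS-stimulated; secreted MCP-1 measured by ELISA 24 h after compound addition. Bidirectional curve fitting against DMSO baseline; SRB total-protein staining in parallel cultures for cytotoxicity.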

[16] = BSK_LPS_PGE2: BioMAP Diversity Plus: LPS Assay for Prostaglandin E2 (PGE2) Biomarker Activity (AID 2283082); details: primary human HUVEC with PBMC; actives raise or lower the signal;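 for AC50: secreted prostaglandin E2 measured by ELISA in LPS-stimulated co-culture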
Summary of the method: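 PGE2 release measured by ELISA in an LPS-activated co-culture of human umbilical vein endothelial cells and peripheral blood mononuclear cells, read at 24 h post-dosing. DMSO served as baseline for bidirectional curve fitting.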

[17] = read-out: Macrophage colony-stimulating factor (MCSF), CSF1 (gene 1435); experiment: BSK_LPS_MCSF: BioMAP Diversity Plus: LPS Assay for Macrophage colony-stimulating factor (MCSF) Biomarker Activity (AID 2283083); details: primary human HUVEC with PBMC; actives raise or lower the signal
Summary of the method: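 HUVEC–PBMC co-culture, M-CSF measured by ELISA 24 h after chemical dosing. Fitted in both directions relative to DMSO as negative control; overt cytotoxicity assessed by SRB total-protein staining in parallel cultures.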

[18] = read-out: Plasminogen activator inhibitor-1 (PAI1), SERPINE1 (gene 5054); experiment: BSK_hDFCGF_PAI1: BioMAP Diversity Plus: hDFCGF Assay for Plasminogen activator inhibitor-1 (PAI1) Biomarker Activity (AID 2283066); details: primary human foreskin fibroblasts; actives raise or lower the signal
Summary of the method: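 PAI-1 levels in human dermal foreskin fibroblasts were quantified by ELISA 24 h after dosing, with gain or loss analysed against DMSO. Overt cytotoxicity was checked by sulforhodamine B total-protein staining in parallel cultures.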

[19] = read-out: Intercellular Adhesion Molecule 1 (ICAM1), ICAM1 (gene 3383); experiment: BSK_KF3CT_ICAM1: BioMAP Diversity Plus: KF3CT Assay for Intercellular Adhesion Molecule 1 (ICAM1) Biomarker Activity (AID 2283067); details: primary human keratinocytes with fibroblasts; actives raise or lower the signal
Summary of the method: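 Human keratinocyte–foreskin fibroblast co-culture was treated for 24 h. Cell-surface ICAM-1 was quantified by ELISA, fitted bidirectionally relative to DMSO. Cytotoxicity was checked in parallel cultures by SRB total-protein staining.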

Measured: AC50

Sequence of E-selectin (Homo sapiens) (P16581 whole entry, looked up): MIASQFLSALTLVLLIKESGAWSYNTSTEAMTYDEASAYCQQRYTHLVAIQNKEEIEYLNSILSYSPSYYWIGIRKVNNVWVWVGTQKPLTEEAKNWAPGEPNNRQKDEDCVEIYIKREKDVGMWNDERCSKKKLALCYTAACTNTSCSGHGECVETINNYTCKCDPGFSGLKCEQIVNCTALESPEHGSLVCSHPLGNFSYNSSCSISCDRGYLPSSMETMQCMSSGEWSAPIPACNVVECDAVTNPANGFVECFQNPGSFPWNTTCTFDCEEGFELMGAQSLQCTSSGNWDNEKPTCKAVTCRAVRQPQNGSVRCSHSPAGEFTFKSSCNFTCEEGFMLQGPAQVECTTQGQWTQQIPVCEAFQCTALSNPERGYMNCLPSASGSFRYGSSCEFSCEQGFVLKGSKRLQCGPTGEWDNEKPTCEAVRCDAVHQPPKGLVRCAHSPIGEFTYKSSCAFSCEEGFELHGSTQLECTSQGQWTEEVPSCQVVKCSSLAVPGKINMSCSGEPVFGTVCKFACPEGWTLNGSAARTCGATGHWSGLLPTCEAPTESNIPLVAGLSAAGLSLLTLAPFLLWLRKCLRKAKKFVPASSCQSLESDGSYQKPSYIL

CCOP(=S)(OCC)SCn1nnc2ccccc2c1=O
active: [17] 20 µM
not listed: [18] | [19]
inactive: all other assays above

Cc1ccc2c(c1N)C(=O)c1ccccc1C2=O
active: [6] 6.86 µM
not listed: [4] | [18] | [19]
inactive: all other assays above

CC(C)(C)c1ccc(O)cc1
active: [16] 3.65 µM
not listed: [2]
inactive: all other assays above
